Measured values from PubChem BioAssay (NCATS).
For some assays here: Results with a measured potency or affinity are listed apart. Active and inactive are the calls of the source. For most assays here, calls come from the whole dose curve.

Assays:
[1] = Ebola virus entry assay, blue channel fluorescence
[2] = Ebola virus entry assay, green fluorescence channel
[3] = Ebola virus entry assay, ratio channel readout
[4] = Ebola virus entry assay, blue channel fluorescence; remark: listed apart in the source

Measured: outcome

O=P(O)(O)C(Sc1ccc(Cl)cc1)P(=O)(O)O
inactive: all assays above

CO/N=C(\C(=O)N[C@@H]1C(=O)N2C(C(=O)O)=CCS[C@H]12)c1csc(N)n1
inactive: all assays above

CC[C@H](C)C(=O)O[C@H]1C[C@H](O)C=C2C=C[C@H](C)[C@H](CC[C@@H](O)C[C@@H](O)CC(=O)O)[C@H]21
inactive: all assays above

Cc1nnc2n1-c1ccc(Cl)cc1C(c1ccccc1Cl)=NC2
inactive: all assays above

CN[C@@H]1[C@H](O[C@H]2[C@H](O[C@H]3[C@H](O)[C@@H](O)[C@H](N=C(N)N)[C@@H](O)[C@@H]3N=C(N)N)O[C@@H](C)[C@]2(O)C=O)O[C@@H](CO)[C@H](O)[C@H]1O
inactive: all assays above

CC(C)(S)[C@@H](N)C(=O)O
inactive: all assays above

CC(C)(C)NC(=O)[C@@H]1C[C@@H]2CCCC[C@@H]2CN1C[C@@H](O)[C@H](Cc1ccccc1)NC(=O)[C@H](CC(N)=O)NC(=O)c1ccc2ccccc2n1
inactive: all assays above

O=C1[O][Bi][O]c2ccccc21
inactive: [1] | [3] | [4]

CO[C@H]1C=CO[C@@]2(C)Oc3c(C)c(O)c4c(O)c(c5c(c4c3C2=O)=NC2(CCN(CC(C)C)CC2)N=5)NC(=O)/C(C)=C\C=C/[C@H](C)[C@H](O)[C@@H](C)[C@@H](O)[C@@H](C)[C@H](OC(C)=O)[C@@H]1C
inactive: all assays above
